The source of these data is PubChem BioAssay (EPA / NIEHS).

In general, AC50 refers to the concentration at which the activity in the assay is half-maximal.

Results filed as inconclusive are left out. The source made the active and inactive calls. The calls were made as follows: active = hit-call score of the fitted dose curve at least 0.9, where 1 is the maximum; inconclusive = response in the unintended direction; inactive = score below 0.9.

Sequence of AR (gene 367) (P10275 whole entry, looked up): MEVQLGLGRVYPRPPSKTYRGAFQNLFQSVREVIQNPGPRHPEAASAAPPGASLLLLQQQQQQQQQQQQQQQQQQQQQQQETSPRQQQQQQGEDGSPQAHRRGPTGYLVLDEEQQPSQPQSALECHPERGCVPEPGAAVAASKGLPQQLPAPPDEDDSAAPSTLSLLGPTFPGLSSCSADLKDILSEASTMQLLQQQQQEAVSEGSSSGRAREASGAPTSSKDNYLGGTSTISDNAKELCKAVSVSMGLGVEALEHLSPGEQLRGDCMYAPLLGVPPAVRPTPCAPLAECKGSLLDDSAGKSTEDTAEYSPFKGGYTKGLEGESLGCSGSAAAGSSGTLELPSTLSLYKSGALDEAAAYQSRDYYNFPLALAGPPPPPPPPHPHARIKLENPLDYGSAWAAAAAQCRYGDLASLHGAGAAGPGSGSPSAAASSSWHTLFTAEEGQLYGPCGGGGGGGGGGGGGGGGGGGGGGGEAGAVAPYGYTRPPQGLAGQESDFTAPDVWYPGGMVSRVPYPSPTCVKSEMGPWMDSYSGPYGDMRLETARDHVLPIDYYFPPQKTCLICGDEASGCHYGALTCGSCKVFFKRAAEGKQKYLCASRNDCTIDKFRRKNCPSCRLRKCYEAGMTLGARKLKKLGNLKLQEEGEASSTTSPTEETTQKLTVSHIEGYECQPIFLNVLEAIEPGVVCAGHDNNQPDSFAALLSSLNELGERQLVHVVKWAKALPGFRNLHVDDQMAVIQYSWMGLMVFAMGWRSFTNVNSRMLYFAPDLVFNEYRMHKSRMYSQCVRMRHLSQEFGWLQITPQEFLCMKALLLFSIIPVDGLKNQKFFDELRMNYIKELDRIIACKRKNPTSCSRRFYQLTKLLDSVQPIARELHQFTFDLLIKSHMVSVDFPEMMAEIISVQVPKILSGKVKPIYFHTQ

Tested on in the first experiment: not listed separately
Put plainly: ACEA_ER_AUC_viability: ACEA Biosciences xCELLigence Real-Time Cell Analysis on Estrogen Receptor Agonism for Viability (AID 2283782).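 Also: continuous compound exposure with impedance area under curve over 80 h; hit means loss of impedance signal meaning reduced cell growth or viability.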 In short, it runs like this: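 T-47D; phenol red-free RPMI1640 + 10% CS-FBS; 8 conc., 1:4 serial, max 100 uM final, ≤0.5% DMSO; n = 2; continuous exposure; impedance monitored to 80 h post-dose; AUC vs DMSO.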
Turning to `Nc1nc(Cl)nc2c1ncn2[C@H]1C[C@H](O)[C@@H](CO)O1`, the AC50 was 0.0619 µM (active). `O=C1CCCCC1`: the outcome was inactive. As to `NC(=Nc1ccccc1)Nc1ccccc1`, the AC50 is 1.79 µM (active).

For the next experiment, the target named is AR (gene 367) (UniProt P10275). Put plainly: ACEA_AR_agonist_80hr: ACEA Biosciences xCELLigence Real-Time Cell Analysis on Androgen Receptor Agonism for Proliferation (AID 2283783).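 Also: hits increase impedance growth signal above DMSO baseline.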 The essentials:
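Androgen-driven proliferation in 22Rv1 cells is tracked as electrical impedance, taken 80 h after continuous exposure to compound (eight concentrations, 1:4 steps, maximum 100 uM final). Activity is fitted in the positive direction with DMSO as baseline.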
In the case of `CCC(C)N(C)C(=O)c1cc2ccccc2c(-c2ccccc2Cl)n1` (configuration not stated), the result was inactive. On the same count and under the same terms, with `O=C(Oc1ccccc1)c1cccc(C(=O)Oc2ccccc2)c1` the entry was “inactive”; with `Nc1nc(=S)c2[nH]cnc2[nH]1`, “inactive”.

For `CC(C)OC(=O)C(C)(C)Oc1ccc(C(=O)c2ccc(Cl)cc2)cc1`, the compound was classed as inactive. With `O=C1OC(c2ccc(O)cc2)(c2ccc(O)cc2)c2ccccc21`, the call was inactive. Same read-out and setting: with `C#CC(O)C(CC)CCCC` (configuration not stated) the entry was “inactive”; with `CC1=C(C)S(=O)(=O)CCS1(=O)=O`, “inactive”.

Tested on in a further experiment: not listed separately
Put plainly: STM_H9_NormalizedViability: Cytotoxicity Assessment at 120 hours in the Stemina devTOX quickPredict H9 human embryonic stem cell (hESC)-based Assay (AID 2283784). In short, it runs like this: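 Pluripotent H9 hESCs were exposed, with chemical and media replaced every 24 h. Viability was read by CellTiter-Fluor fluorescence, background-corrected and normalized to the 0.1% DMSO neutral control per plate. Loss of signal was fitted.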
For the compound `O=C(O)c1cccnc1`, the result was inactive. Turning to `CCC(C)N(C)C(=O)c1cc2ccccc2c(-c2ccccc2Cl)n1` (configuration not stated), the outcome was inactive.

`Cc1cc(Cc2ccc(N)c(C)c2)ccc1N`: the result was inactive. Still for that read-out and setting: then `CCCCCCCCCCCCCCCCO`, with “inactive”. For the compound `CN(C)CCCN1c2ccccc2Sc2ccc(Cl)cc21`, the AC50 is 3.22 µM (active).

`O=C(Oc1ccccc1)c1cccc(C(=O)Oc2ccccc2)c1`: the result was inactive.

On to `CCc1nc(N)nc(N)c1-c1ccc(Cl)cc1`, for which the AC50 is 33.9 µM (active).

For `Nc1nc(=S)c2[nH]cnc2[nH]1`, the AC50 is 3.32 µM (active). In the case of `CC(=O)[C@@]1(O)CC[C@H]2[C@@H]3CCC4=CC(=O)CC[C@]4(C)[C@H]3CC[C@@]21C`, the outcome was inactive.

With `CC(=O)CC(c1ccccc1)c1c(O)c2ccccc2oc1=O` (configuration not stated), the result was inactive. Still for that read-out and setting: with `O=C1OC(c2ccc(O)cc2)(c2ccc(O)cc2)c2ccccc21` the entry was “inactive”. As for `CCN(CC)CCOc1ccc(C(=C(Cl)c2ccccc2)c2ccccc2)cc1`, the AC50 is 8.7 µM (active).
